Compound activity from PubChem BioAssay.
Sampled rows, rich in hits. Any-hit rate of the full collection: about 1.9%.
GRK2 inh = blocks RNA aptamer binding to human GRK2; P25098; bead flow cytometry, FAM-aptamer displacement from GRK2; inhibition of aptamer binding, % at 10 µM; 0.59% of 330,000 active; AID 488847;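 active means inhibition of aptamer binding above 40%, roughly 3 SD of noise, on plates passing a quality check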;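 further: median bead fluorescence of bound FAM aptamer so fluorescent compounds give negative values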
PABP FP inh = blocks human PABP binding to poly(A) RNA; AID 2014; fluorescence polarization; 1% of 290,000 active; P11940; inhibition, % at 35 µM;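 further: calls also rest on retests at 20 µM and on dose response follow-up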
eIF4H inh = inhibitors of RNA binding by human eIF4H. 0.94% of 290,000 active. eIF4H fluorescence polarization binding assay. inhibition, % at 35 µM;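 further: calls also rest on retests at 20 µM and on dose response follow-up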
MLLE-PAM2 inh = inhibitors of microRNA-mediated deadenylation, human PABP1 MLLE binding; AID 588489; 0.36% of 360,000 active; GST-MLLE / FITC-PAM2 fluorescence polarization; inhibition, % at 20 µM; P11940; in the data active means inhibition above about 35%, passing the limit was not always enough;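 further: plate controls were DMSO wells with GST-MLLE for no effect and wells lacking GST-MLLE protein for full effect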
PERK inhibitor = inhibitors of human PERK kinase; Q9NZJ5; CHO PERK-DD fusion, SEAP luminescence translation reporter; inhibition, % at 5.6 µM; 0.17% of 220,000 active; AID 1416;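 active means inhibition above the mean inhibition of all tested compounds plus 3 SD, set separately per screening campaign, cut at about 2.9% in these data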;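 further: PERK kinase domain activated by AP20187 dimerizer at 100 nM; 0% = DMSO with dimerizer and 100% = rapamycin at 8.4 µM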
GRK2 inh confirm = confirmation of human GRK2 inhibitors displacing RNA aptamer; aptamer displacement, % at 10 µM; bead-bound GRK2, FAM-aptamer displacement, flow cytometry; shares compounds with GRK2 inh; 4% of 2,000 active;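 active means aptamer displacement above 40%, near three times the noise of non-fluorescent compounds, on plates passing quality checks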;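 further: negative values mostly reflect intrinsic compound fluorescence rather than true enhancement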
Aptamer quench = quenches fluorescent RNA aptamer, GRK2 hit artifact. 110 tested, under 10 active. fluorescence change (kMESF span), kMESF (no concentration beside the values). Fluorescent RNA aptamer beads, quenching, flow cytometry; hits give high values. shares compounds with GRK2 inh. AID 504521;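 active means compounds whose bead fluorescence drops by more than 37 kMESF across the dose range, marking them as dye quenchers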
FAM quench CP1 = counter-screen for GRK2 aptamer inhibitors: fluorescent aptamer quenchers | AID 504580 | shares compounds with GRK2 inh | Carboxyfluorescein RNA aptamer on beads, flow cytometry quenching; hits give low values | fluorescence response (% of DMSO), % at 10 µM | 2,000 tested, under 10 active;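 active means compounds that quench the bead-bound fluorescent RNA probe, cutting fluorescence to under half of the solvent control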;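 further: counterscreen run without GRK2 so only probe quenching by compound is measured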
GRK2 CP2 = confirmation of human GRK2 inhibitors binding RNA aptamer site; shares compounds with GRK2 inh; bead-bound GRK2, FAM-aptamer displacement, flow cytometry; inhibition of aptamer binding, % at 10 µM; 360 tested, under 10 active; AID 504782;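 active means inhibition of aptamer binding above 40%, about triple the noise seen with nonglowing compounds, on plates passing quality control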;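 further: negative values mostly come from compounds that fluoresce themselves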
FAM quench SP = counter-screen for GRK2 binding hits: quenchers of fluorescent RNA aptamer | shares compounds with GRK2 inh | 360 tested, under 10 active | carboxyfluorescein RNA aptamer beads, flow cytometry quenching; hits give low values | fluorescence response vs DMSO, % at 10 µM | AID 588494;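 active means response vs DMSO under 50%, meaning signal dropped by over half, treated as fluorescence quencher; inconclusive means no clear call, values can overlap the other calls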;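 further: labelled aptamer on streptavidin beads without GRK2 as a quench counter-screen; 100% = bead fluorescence of DMSO wells and lower means quenching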
An asterisk follows results filed as active; ? = inconclusive; . = not tested or not shown. Unless noted, how the calls were made is not given here.

SMILES	GRK2 inh	PABP FP inh	eIF4H inh	MLLE-PAM2 inh	PERK inhibitor	GRK2 inh confirm	FAM quench CP1	others
O=C(COC(=O)Cc1ccc(Cl)cc1)NCc1ccc(Cl)cc1	.	.	.	10	.	.	.
CCOc1cc(/C=C2\N=C(SCC)SC2=O)cc([N+](=O)[O-])c1OC(C)=O	2	19	34	28	0	.	.
CCN(CC)C(=O)COc1ccc2oc(-c3ccco3)cc(=O)c2c1	62*	13	17	1	0	15	96
COc1ccc(/C=C2\CCn3c2nc2cc(C(=O)O)ccc2c3=O)cc1	41*	5	1	-3	.	.	.	GRK2 CP2=0;FAM quench SP=99
CC(=O)c1cccc(NC(=O)CCS(=O)(=O)c2cccc3nonc23)c1	2	1	4	-2	-1	.	.	GRK2 CP2=-21;FAM quench SP=110
COc1cc(/C=C2\SC(=Nc3ccccc3)N(CCc3c[nH]c4ccccc34)C2=O)ccc1OC(C)C(=O)O (stereo not drawn)	0	-2	15	-22	0	.	.
O=C1Nc2ccccc2N(O)N1c1cc(-c2cccc(Cl)c2)no1	2	19	-4	-3	1	.	.
Cc1ccc(Cl)cc1NC(=O)COC(=O)c1ccccc1O	85*	-8	-7	-2	1	-5	98
O=C(CC1Sc2ncnn2C1=O)Nc1ccc(Cl)cc1 (stereo not drawn)	2	-20	-1	.	2	.	.
CN(C)S(=O)(=O)c1ccc(NC(=O)Cn2nc(-c3ccc4c(c3)OCCO4)ccc2=O)cc1	.	.	.	-2	.	.	.
Cc1cccn2c(=O)c3cc(C(=O)NC4CCS(=O)(=O)C4)n(Cc4ccccc4)c3nc12 (stereo not drawn)	0	-1	-12	-8	.	.	.
O=C(CSc1nnc(CNC(=O)c2c(F)cccc2Cl)o1)NCc1ccccc1	2	9	-4	13	.	.	.
CN(CCO)c1ccc(C=NNc2ccc([N+](=O)[O-])cc2S(=O)(=O)Nc2ccccc2C(=O)O)cc1	35	.	.	-135	.	11	101
O=C1Nc2cc(C(F)(F)F)ccc2N2CCCCC12 (stereo not drawn)	52*	-2	-1	4	.	.	.	GRK2 CP2=27;FAM quench SP=94
COC(=O)c1ccsc1NC(=O)CCS(=O)(=O)c1ccc(Cl)cc1	1	.	.	-27	.	.	.	GRK2 CP2=-38;FAM quench SP=101
Nc1nc2c(nc(N3CCCCC3)n2[C@@H]2O[C@H](CO)[C@@H](O)[C@H]2O)c(=O)[nH]1	93*	12	-1	8	.	-2	99
CCN1C(N(C)C)=NC[C@@H]1Cc1ccccc1	73*	.	.	7	.	-1	104
CNC(C)C(=O)NC(C(=O)N1CCCC1C(=O)NNc1ccccc1)C(C)C (stereo not drawn)	67*	.	.	-8	.	10	94
Cc1ccc2nc3sc(C(=O)Nc4c(C)[nH]c(=O)[nH]c4=O)c(N)c3cc2c1	0	-6	14	-1	0	.	.
C=CCOc1ccc2ccccc2c1CNn1c(C)n[nH]c1=S	78*	-1	-5	3	.	-15	99
Cc1cc(C)n(CC(=O)NNC(=O)CCCOc2ccc(Cl)cc2C)n1	0	-3	-10	8	.	.	.
CC1(C(=O)NCc2ccc(C(F)(F)F)cc2)CCN1C1Cc2ccccc2C1 (stereo not drawn)	.	.	.	16	.	.	.
Cc1ccc(C(=O)N/C(=C/c2ccco2)C(=O)NCc2ccco2)cc1	4	18	24	-6	.	.	.
O=C(Oc1ccccc1N1C(=O)C2CCCCC2C1=O)c1ccc(Cl)cc1 (stereo not drawn)	0	-8	1	4	-1	.	.
CCOc1ccc(C(C)NC(=O)C2CCC2)cc1 (stereo not drawn)	100*	-5	8	5	1	.	.	GRK2 CP2=-10;FAM quench SP=101
COCCNC(=O)C(c1ccc(C)o1)N(Cc1ccc(OC)cc1)C(=O)Cn1nnc2ccccc21 (stereo not drawn)	44*	0	-2	11	-1	-4	91
